Screening results as filed in PubChem.
CYP2C9 act: CYP2C9 (human) activation | recombinant CYP2C9, luciferin-H conversion, luminescence; stronger effect = higher value; factor 1 = untreated enzyme, 0 = blocked | AID 1024 | activation factor at 5 µM | 96,000 tested, 1.4% active;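 active = activation factor of 2 or more for CYP2C9 at a 5 µM dose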
CYP2C9 inhib: human CYP2C9 inhibition. CYP2C9 Supersomes, luciferin-H conversion, luminescence. inhibition, % at 5 µM. 96,000 tested, 20% active;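 active = blocking of liver enzyme CYP2C9 beyond about 50% at 5 µM, limit read from the data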
Cav3 T inh: blocks human Cav3.2 T-type calcium channel; O95180; Cav3.2-expressing cells, Fluo-4 calcium fluorescence FDSS; stronger effect = lower value; B-score at 10 µM; 100,000 tested, 4% active;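 active = single-dose well whose peak fluorescence ratio is a statistical outlier from its plate by either plate-standardised score or position-corrected B-score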
Target sequence (O95180 whole entry, looked up): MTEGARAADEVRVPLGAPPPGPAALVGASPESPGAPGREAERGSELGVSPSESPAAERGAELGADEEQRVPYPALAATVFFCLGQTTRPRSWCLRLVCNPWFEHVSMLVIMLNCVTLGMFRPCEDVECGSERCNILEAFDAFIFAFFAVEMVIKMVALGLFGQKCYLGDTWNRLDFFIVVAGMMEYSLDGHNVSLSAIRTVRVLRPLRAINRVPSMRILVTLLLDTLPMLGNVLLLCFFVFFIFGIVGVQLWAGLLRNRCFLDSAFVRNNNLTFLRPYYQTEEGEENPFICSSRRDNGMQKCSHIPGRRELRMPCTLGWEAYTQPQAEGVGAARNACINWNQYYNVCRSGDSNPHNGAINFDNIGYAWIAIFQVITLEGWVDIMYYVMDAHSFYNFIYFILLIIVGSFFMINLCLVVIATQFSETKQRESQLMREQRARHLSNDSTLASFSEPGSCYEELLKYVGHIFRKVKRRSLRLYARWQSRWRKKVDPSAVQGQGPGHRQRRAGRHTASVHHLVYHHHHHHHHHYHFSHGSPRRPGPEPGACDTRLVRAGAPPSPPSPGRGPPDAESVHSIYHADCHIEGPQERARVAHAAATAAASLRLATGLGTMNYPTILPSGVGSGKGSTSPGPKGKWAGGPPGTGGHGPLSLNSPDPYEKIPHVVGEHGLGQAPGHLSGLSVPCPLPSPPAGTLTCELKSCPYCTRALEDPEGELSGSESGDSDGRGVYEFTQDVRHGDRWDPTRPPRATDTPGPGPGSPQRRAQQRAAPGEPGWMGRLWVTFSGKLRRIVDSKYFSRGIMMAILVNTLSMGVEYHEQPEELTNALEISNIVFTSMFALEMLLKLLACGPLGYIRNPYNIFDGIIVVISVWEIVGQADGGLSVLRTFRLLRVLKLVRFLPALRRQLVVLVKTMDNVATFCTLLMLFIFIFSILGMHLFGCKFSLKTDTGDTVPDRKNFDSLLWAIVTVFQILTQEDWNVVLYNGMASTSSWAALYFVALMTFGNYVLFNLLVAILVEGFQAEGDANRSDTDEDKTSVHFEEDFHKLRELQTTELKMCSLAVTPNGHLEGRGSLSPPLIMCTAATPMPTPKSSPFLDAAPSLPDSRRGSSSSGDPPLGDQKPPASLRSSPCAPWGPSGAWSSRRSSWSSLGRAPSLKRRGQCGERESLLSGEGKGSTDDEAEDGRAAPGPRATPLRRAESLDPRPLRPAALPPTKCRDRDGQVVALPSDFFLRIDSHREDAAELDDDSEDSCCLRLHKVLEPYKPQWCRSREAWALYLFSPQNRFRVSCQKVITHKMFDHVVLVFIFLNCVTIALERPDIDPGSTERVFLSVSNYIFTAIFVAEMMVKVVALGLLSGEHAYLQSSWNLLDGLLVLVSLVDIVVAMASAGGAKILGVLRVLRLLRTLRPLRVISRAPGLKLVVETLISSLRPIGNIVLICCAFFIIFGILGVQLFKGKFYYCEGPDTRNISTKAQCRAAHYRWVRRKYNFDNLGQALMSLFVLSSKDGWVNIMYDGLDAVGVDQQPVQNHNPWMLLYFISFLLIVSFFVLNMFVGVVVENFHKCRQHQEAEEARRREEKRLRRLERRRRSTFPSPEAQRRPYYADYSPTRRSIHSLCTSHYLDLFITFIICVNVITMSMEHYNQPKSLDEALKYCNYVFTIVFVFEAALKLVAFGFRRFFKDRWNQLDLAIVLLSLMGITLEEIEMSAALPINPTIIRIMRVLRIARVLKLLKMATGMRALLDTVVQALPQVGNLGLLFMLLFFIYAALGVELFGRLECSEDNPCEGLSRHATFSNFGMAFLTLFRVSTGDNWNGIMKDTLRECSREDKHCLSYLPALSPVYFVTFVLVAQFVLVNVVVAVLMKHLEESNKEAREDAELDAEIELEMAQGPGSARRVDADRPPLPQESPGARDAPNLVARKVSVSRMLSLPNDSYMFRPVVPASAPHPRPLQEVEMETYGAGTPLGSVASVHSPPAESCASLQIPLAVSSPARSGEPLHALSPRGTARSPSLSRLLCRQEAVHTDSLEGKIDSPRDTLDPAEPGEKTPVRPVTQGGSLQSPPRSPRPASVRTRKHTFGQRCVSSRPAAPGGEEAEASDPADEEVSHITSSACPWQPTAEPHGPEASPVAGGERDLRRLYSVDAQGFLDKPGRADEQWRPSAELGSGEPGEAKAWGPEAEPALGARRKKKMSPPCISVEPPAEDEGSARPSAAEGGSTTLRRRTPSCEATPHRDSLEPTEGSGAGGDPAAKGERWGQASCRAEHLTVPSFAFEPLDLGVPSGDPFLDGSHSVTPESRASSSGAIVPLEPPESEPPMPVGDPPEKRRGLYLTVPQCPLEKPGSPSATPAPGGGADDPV
CYP2C19 act: activators of human cytochrome P450 2C19 | recombinant CYP2C19, luciferin-H EGE luminescence; stronger effect = higher value; 0 = fully inhibited enzyme, 1 = untreated enzyme | P33261 | 96,000 tested, under 10 active | activation factor at 5 µM;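 active = activation factor of at least 2 at 5 µM in the primary screen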
CYP2C19 inhib: inhibitors of human CYP2C19. CYP2C19 Supersomes, luciferin-H EGE luminescence, 30 min. inhibition, % at 5 µM. 96,000 tested, 21% active;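 active = CYP2C19 inhibition above a set limit at 5 µM in the primary screen, cut at about 50% in these data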
A number is an active result; n = inactive; x = not tested or not shown. A selection: hits, their analogues and other compounds. The true share with any hit is near 27%.

SMILES	CYP2C9 act	CYP2C9 inhib	Cav3 T inh	CYP2C19 act	CYP2C19 inhib
Cc1occc1C(=O)Nc1ccc2c(c1)OCO2	n	n	n	n	54
O=c1ccn(Cc2ccccc2)c(=O)n1Cc1ccccc1	n	n	n	n	78.4
O=c1c(N2CCCCC2)coc2ccccc12	n	n	n	n	n
CC(C)NC(=O)CSc1nnc(-c2ccncc2)n1-c1ccccc1	n	58	n	n	92
COc1ccccc1NC(=O)CN(c1ccc(C23CC4CC(CC(C4)C2)C3)cc1)S(C)(=O)=O	n	64	n	n	n
C/C(CC1CC(COCCC(C)C)OC1=O)=N\NC(N)=S (stereo not given)	n	n	n	n	n
CCc1nc(SCc2cccnc2)[nH]c(=O)c1C	n	82	n	n	n
O=C(NCc1ccc2c(c1)OCO2)C1CCCN1C(=O)Nc1cccc(Cl)c1 (stereo not given)	n	n	n	n	n
CC(=O)c1c(C)nc(-c2ccc(Cl)cc2)nc1N=CN(C)C	n	51	x	n	n
COc1ccc(OC(C)C(=O)N2CCN(c3ccccn3)CC2)cc1 (stereo not given)	n	n	n	n	n
CCN1C(=O)/C(=C/N(C(C)=O)c2ccccc2)N(c2ccccc2)C1=S	n	95	n	n	63
CCOC(=O)c1oc2cc(O)cc(O)c2c(=O)c1OCc1ccccc1	x	x	n	x	x
CCN1CCN(CCNC(=O)CCCCCn2c(=O)[nH]c3cc(C(=O)OC)ccc3c2=O)CC1	n	53	n	n	n
COC(=O)CSc1nnc(-c2cccc(NC(=O)c3ccc(C)cc3)c2)n1C	n	75.8	n	n	n
O=C(CCC(=O)NNC(=S)Nc1ccccc1)NCc1ccccc1	n	n	n	n	n
CCOC(=O)C1CCCCN1Cc1cc(Cl)ccc1O (stereo not given)	n	94	n	n	99
N#CCC(=O)N/N=C/c1ccc(Sc2nc3ccccc3s2)o1	n	n	-5.28	n	78.3
COc1ccc2cc3cc(C(=O)N4CCN(Cc5ccc6c(c5)OCO6)CC4)oc3nc2c1	n	53	n	n	n
COc1ccc(N(CC(=O)NCc2cccs2)S(=O)(=O)c2cccnc2)cc1	n	64	n	n	84
Cc1csc(SCC(=O)c2c(N)n(C)c(=O)n(C)c2=O)n1	n	n	x	n	n
CCOC(=O)c1cnc(-n2nc(C)cc2C)nc1NC(C)c1ccccc1 (stereo not given)	x	x	-8.8	x	x
C#CCNC(=O)C1=C[C@H](c2ccc(Br)cc2)C[C@H](OCCCCO)O1	x	x	n	x	x
COc1ccc(-n2nnc3c(=O)n(Cc4cccc(C)c4)cnc32)cc1	n	56	n	n	n
CCOC(=O)CNc1c(-c2ccccc2)nc2ccc(Cl)cn12	n	n	n	n	58
O=C(CS(=O)c1cccc(C(F)(F)F)c1)Nc1ccccc1Cl (stereo not given)	3.3	n	n	n	54.9
SMILES	CYP2C9 act	CYP2C9 inhib	Cav3 T inh	CYP2C19 act	CYP2C19 inhib
COc1ccccc1NC(=O)c1sc2ncn(Cc3ccc(C)cc3)c(=O)c2c1C	n	n	n	n	84
Cn1c(CN2CCN(c3cccc(Cl)c3)CC2)nc2ccccc21	x	x	n	x	x
COC(=O)c1ccccc1NC(=O)c1cnn2c(C(F)F)cc(C3CC3)nc12	n	n	n	n	n
Cc1ccc(-c2nnc(-c3ccc(NC(=O)c4ccco4)cc3)o2)cc1	n	79	n	n	67
CC1N/C(=C\C(=O)c2ccccc2)N(O)C1(C)C (stereo not given)	n	n	n	n	n
C#CCSc1nnc(-c2ccccc2)c(=O)[nH]1	n	56	n	n	n
Cc1ccccc1N(CC(=O)NC1CCCC1)C(=O)CS(=O)CC(=O)Nc1ccc2c(c1)OCO2 (stereo not given)	n	90.1	n	n	n
CCOC(=O)c1c(C)nc2c(C#N)cnn2c1C	n	n	n	n	63
O=C(c1cc(-c2ccccn2)nc2c(Cl)cccc12)N1CCN(C(=O)C2CCCO2)CC1 (stereo not given)	n	n	n	n	n
CCOC(=O)c1c(C)oc2ccc(OCc3cc(C(=O)OC)oc3C)cc12	n	86	n	n	64
Cc1noc(C)c1C(=O)OCC(=O)NC(c1ccccc1)c1ccccc1	n	n	n	n	n
Cc1ccc(N2CCN(S(=O)(=O)N(C)C)CC2)c(C)c1	n	64	n	n	86
COc1cc(NS(=O)(=O)c2cc(C)ccc2OC)c(OC)cc1Cl	n	n	n	n	67
CN(C)S(=O)(=O)c1cccc(COC(=O)C2=COCCO2)c1	n	n	n	n	n
CCN(CC)C(=O)CC(c1cc(OC)c(OC)c(OC)c1)c1c(OC)cc(OC)c2c(-c3ccccc3)cc(=O)oc12 (stereo not given)	x	x	n	x	x
O=C1C(C=NCCCN2CCCC2=O)=C(O)c2ccccc21	n	n	n	n	n
CCCCSc1nnc([C@H](C)NC(=O)OC(C)(C)C)o1	n	n	n	n	75
O=C(NCc1nc(-c2ccccc2)no1)c1ccc2c(c1)OCO2	n	n	n	n	n
Cc1ccc(S(=O)(=O)n2c(=O)oc3ccccc32)cc1	x	x	n	x	x
NC(=O)C(c1ccc(Cl)cc1)c1ccc(Sc2ccc(Cl)cc2)nn1 (stereo not given)	n	n	-4.29	n	63.4
C(=C\c1ccccc1)/CSc1nnc(-c2cnccn2)n1Cc1ccco1	x	x	-3.5	x	x
Cc1cc2ccccc2n1CCNC(=O)Cc1ccccc1	n	81	n	n	96
COc1ccc(C)cc1S(=O)(=O)N(C)CC(=O)N1CCCCC1	x	x	n	x	x
Cc1cc(C)c(S(=O)(=O)Nc2ccc(O)cc2)cc1C	n	n	n	n	97
O=C(NCc1ccco1)c1ccc(Cn2c(=O)c3ccccc3n(Cc3cccc(Cl)c3)c2=O)cc1	n	n	n	n	n
SMILES	CYP2C9 act	CYP2C9 inhib	Cav3 T inh	CYP2C19 act	CYP2C19 inhib
CC(C)(C)SCCNS(=O)(=O)c1ccc2ccccc2c1	2.7	n	n	n	86
O=S(=O)(Cc1ccccc1)N1CCCC1	n	n	n	n	n
CCN(CCNC(=O)CCCn1nc(C)n2c(cc3sccc32)c1=O)c1ccccc1	n	n	n	n	n
O=C(NCc1cccs1)c1cccc(N2CCCC2=O)c1	n	54.5	n	n	57.3
COC(=O)C1CCN(C(=O)c2sc3nc(-c4ccc(F)cc4)cn3c2C)CC1	n	62.0	n	n	n
Cc1occc1-c1nnc(SCC(=O)N2CCOCC2)n1CCc1ccccc1	n	n	n	n	n
COc1cccc(CNC(=O)CSCc2cnn(-c3ccccc3)c2-n2cccc2)c1OC	n	97	-6	n	94
C1=C(c2cccc3ccccc23)N2CCN=C2S1	n	n	n	n	n
O=C(Nc1ccccc1-c1ccccc1)NC1CCN(CC(=O)N2CCOCC2)CC1	n	n	n	n	n
COc1ccc(CNCCC(c2ccccc2)c2ccc3c(c2)OCO3)cc1 (stereo not given)	n	n	x	n	79
